The full data set covers some 8,800 targets. This sample favours those with a hit. About 0.5% of all pairs of compound and target were hits.
These targets were tested with Cc1nc(Nc2n[nH]c3c2CN(C(=O)N[C@H](CN(C)C)c2ccccc2)C3(C)C)c2sccc2n1 (assay: log2 fold change, soluble protein after heating vs DMSO (PISA); higher = thermal stabilisation; K562 lysate, 10 uM; active = over 0.2 and 3.5 SD of the protein, either way, in both replicates (recomputed)).
Method in brief: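 Pellets of K562 cells were dounce-homogenised in PBS pH 7.4 with 1 mM MgCl2, and the crude extract was held at 1 mg/mL protein for a 30 min treatment with 10 μM compound. Aliquots were heated for 3 min over 48°C-58°C and pooled before NP-40 was added to 0.5% at 4°C. The supernatant from 21,000xg for 90 min was quantified by TMTpro 16plex LC-MS/MS with channel sums equalised. Values are reported from duplicates as log-two fold change in thermal stability relative to solvent controls.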

Chain of UniProt P43250 (P43250 whole entry, looked up): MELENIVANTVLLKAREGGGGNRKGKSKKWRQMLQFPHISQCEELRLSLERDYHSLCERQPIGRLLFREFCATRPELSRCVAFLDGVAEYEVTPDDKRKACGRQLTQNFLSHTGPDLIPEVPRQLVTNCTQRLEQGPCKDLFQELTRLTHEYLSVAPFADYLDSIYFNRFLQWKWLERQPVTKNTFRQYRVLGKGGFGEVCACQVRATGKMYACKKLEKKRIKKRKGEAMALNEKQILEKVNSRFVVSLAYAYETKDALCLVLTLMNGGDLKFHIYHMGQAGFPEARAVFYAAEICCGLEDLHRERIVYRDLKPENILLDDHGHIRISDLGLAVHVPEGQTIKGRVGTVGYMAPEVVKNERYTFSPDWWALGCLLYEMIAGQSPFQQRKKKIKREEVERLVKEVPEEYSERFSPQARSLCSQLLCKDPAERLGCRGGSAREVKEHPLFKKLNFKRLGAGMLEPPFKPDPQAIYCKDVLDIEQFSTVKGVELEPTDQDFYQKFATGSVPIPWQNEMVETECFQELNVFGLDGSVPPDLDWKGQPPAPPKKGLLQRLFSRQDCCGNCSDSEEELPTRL
Chain of UniProt P20839 (P20839 whole entry, looked up): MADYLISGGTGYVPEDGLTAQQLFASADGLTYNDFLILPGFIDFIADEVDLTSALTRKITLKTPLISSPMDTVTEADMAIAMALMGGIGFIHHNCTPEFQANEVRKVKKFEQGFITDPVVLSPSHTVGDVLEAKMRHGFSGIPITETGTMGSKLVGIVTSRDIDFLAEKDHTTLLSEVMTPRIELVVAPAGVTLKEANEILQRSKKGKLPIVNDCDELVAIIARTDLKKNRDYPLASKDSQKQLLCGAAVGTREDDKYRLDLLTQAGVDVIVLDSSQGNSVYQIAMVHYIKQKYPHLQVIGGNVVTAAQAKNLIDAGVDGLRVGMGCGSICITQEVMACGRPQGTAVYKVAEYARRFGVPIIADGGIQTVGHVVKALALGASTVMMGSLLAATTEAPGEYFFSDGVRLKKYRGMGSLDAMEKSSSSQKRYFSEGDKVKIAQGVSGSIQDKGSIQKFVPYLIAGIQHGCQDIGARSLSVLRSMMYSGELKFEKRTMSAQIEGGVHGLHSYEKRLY
Chain of UniProt Q14687 (Q14687 whole entry, looked up): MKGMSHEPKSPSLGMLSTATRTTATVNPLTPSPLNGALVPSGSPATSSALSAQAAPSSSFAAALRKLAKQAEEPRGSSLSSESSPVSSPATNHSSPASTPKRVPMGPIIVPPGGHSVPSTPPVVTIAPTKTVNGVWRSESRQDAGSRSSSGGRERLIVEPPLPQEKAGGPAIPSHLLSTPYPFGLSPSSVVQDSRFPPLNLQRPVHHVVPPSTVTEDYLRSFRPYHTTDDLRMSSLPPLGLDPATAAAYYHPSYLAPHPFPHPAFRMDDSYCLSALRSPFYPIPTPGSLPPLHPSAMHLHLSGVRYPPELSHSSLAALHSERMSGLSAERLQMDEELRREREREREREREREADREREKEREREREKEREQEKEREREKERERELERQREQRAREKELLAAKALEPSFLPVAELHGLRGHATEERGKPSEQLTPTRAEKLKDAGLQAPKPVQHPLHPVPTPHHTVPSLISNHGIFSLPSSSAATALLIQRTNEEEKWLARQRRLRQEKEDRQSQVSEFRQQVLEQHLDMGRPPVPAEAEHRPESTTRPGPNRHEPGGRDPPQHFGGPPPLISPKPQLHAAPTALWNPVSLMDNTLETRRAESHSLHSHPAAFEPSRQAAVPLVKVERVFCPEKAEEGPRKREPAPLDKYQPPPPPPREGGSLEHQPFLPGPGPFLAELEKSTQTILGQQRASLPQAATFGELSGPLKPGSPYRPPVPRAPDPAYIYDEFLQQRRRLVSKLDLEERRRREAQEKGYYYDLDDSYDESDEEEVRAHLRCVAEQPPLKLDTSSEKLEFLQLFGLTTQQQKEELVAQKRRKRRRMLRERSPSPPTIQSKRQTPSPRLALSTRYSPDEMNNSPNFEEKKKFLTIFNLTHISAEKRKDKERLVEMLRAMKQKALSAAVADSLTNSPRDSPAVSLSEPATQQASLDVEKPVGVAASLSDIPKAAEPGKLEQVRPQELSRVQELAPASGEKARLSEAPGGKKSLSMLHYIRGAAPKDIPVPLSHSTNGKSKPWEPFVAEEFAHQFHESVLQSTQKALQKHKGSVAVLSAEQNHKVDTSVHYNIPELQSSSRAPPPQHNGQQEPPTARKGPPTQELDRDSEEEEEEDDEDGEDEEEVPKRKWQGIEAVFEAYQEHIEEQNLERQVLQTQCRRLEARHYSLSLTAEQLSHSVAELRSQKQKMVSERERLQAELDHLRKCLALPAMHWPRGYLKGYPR
Chain of UniProt Q58FG1 (Q58FG1 whole entry, looked up): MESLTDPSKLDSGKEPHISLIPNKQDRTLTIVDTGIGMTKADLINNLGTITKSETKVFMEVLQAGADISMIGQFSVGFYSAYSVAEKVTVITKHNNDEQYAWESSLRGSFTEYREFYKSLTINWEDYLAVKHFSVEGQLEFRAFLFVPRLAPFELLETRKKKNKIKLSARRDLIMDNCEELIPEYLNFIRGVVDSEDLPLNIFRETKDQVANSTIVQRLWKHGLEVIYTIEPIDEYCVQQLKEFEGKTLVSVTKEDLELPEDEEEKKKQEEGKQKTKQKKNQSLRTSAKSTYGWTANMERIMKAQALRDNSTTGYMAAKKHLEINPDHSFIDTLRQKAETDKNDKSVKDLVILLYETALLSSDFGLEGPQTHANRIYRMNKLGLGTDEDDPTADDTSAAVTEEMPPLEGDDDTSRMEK
Chain of UniProt P52272 (P52272 whole entry, looked up): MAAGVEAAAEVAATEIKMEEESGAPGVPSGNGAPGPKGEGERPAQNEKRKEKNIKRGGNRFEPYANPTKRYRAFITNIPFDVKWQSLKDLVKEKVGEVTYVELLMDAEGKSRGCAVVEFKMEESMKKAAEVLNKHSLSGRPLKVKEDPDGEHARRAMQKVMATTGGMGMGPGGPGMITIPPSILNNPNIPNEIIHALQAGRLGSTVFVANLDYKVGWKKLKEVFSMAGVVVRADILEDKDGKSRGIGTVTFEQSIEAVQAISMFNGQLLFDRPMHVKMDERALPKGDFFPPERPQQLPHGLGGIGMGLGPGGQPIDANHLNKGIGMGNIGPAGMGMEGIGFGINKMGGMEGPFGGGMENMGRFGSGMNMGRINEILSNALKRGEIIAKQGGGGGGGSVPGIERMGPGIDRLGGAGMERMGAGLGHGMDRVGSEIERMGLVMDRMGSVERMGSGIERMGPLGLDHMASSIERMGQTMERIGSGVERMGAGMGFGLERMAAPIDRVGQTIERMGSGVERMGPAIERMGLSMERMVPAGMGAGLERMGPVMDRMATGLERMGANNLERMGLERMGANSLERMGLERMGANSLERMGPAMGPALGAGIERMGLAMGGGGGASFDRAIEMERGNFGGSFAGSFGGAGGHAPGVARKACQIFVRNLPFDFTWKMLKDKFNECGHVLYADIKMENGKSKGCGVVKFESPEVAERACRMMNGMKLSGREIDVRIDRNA
Chain of UniProt Q9BUJ2 (Q9BUJ2 whole entry, looked up): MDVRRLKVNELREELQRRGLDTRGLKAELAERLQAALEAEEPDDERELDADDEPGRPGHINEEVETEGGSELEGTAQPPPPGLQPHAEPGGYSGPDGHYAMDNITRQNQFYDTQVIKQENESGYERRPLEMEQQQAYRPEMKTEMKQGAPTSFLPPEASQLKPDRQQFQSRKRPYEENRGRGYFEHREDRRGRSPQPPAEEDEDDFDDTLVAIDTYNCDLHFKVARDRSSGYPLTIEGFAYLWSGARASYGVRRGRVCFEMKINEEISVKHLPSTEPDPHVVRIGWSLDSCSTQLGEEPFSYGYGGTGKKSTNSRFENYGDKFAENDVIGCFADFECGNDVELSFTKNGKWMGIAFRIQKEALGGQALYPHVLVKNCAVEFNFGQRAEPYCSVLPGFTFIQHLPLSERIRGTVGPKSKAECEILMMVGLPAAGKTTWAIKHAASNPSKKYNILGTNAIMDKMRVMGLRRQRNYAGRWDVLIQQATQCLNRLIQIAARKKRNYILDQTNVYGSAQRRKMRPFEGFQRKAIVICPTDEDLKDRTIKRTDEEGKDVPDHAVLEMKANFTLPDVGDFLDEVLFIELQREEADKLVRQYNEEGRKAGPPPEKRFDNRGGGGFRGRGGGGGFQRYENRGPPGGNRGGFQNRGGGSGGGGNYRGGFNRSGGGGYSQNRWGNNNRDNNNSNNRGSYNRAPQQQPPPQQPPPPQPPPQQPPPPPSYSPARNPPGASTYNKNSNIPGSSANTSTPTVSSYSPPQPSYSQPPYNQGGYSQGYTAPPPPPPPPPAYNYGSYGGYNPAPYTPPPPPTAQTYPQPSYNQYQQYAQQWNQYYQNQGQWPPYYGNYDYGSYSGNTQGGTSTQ
Chain of UniProt Q9H0C8 (Q9H0C8 whole entry, looked up): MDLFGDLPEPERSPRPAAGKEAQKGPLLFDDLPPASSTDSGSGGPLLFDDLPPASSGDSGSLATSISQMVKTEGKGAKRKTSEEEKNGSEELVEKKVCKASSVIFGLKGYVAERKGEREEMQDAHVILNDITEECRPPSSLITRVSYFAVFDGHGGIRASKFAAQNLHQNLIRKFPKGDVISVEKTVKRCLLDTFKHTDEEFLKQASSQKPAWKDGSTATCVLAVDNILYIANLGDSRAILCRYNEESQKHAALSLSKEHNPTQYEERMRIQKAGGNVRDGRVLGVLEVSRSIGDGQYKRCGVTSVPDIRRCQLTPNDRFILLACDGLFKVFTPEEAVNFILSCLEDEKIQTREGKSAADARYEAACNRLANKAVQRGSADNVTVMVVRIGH
Chain of UniProt P09429 (P09429 whole entry, looked up): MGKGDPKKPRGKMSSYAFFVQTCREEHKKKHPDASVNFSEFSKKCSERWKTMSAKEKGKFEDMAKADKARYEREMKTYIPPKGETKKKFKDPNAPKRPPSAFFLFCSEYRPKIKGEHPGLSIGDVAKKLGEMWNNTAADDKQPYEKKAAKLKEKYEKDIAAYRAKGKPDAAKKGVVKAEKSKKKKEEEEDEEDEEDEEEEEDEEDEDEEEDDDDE

log2 fold change, inactive:
HMGB1 (UniProt P09429) -0.002
IGF2BP2 (UniProt Q9Y6M1) 0.008
GNB1 (UniProt P62873) 0.057
IRAK1 (UniProt P51617) 0.011
GRK6 isoform 2 (UniProt P43250) 0.094
ICAM2 (UniProt P13598) -0.077
IMMT (UniProt C9J406) 0.09
GUSB (UniProt P08236) -0.067
HSPA14 (UniProt Q0VDF9) -0.001
HNRNPH2 (UniProt P55795) 0.04
HDAC6 (UniProt Q9UBN7) -0.016
HSP90AA4P (UniProt Q58FG1) 0.052
KHK isoform 2 (UniProt P50053) 0.035
GTF3C3 (UniProt Q9Y5Q9) 0.052
H4C1 (UniProt P62805) -0.027
HSPB1 (UniProt P04792) 0.003
GNL3 (UniProt Q9BVP2) -0.022
KDM5C (UniProt P41229) -0.005
GOLGA1 (UniProt Q92805) -0.009
KATNBL1 (UniProt Q9H079) -0.143
HNRNPM (UniProt P52272) -0.043
HEATR3 (UniProt Q7Z4Q2) -0.021
HNRNPUL1 (UniProt Q9BUJ2) 0.018
HDGFL2 isoform 2 (UniProt Q7Z4V5) -0.005
HNRNPLL (UniProt Q8WVV9) 0.009
HDAC3 (UniProt O15379) -0.019
IMPDH1 isoform 6 (UniProt P20839) -0.034
HDHD5 (UniProt Q9BXW7) -0.081
KDM6A (UniProt O15550) 0.033
ILKAP (UniProt Q9H0C8) -0.01
IRF2BPL (UniProt Q9H1B7) 0.005
GSTP1 (UniProt P09211) -0.001
GLUL (UniProt P15104) -0.012
GSE1 (UniProt Q14687) 0.007
GSTCD (UniProt Q8NEC7) -0.04
HMGN4 (UniProt O00479) -0.072

Reference: the supplement of paper PMC10849652
